Screens deposited in PubChem BioAssay by several laboratories.
Most compounds without a hit are left out; they make up all but 3.7% or so of the library.
TMEM16A inh = TMEM16A chloride channel inhibitors, primary screen, cell-based, HTS. 1.2% of 310,000 active. AID 588511, 2011. normalized B-score (activity score, 25-100; higher = stronger inhibition) at 10 µM. Anoctamin-1 (Mus musculus), Q8BHY3. HEK293 TMEM16A/YFP iodide influx fluorescence, ionomycin;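 active = ratio plate-corrected score three or more library SD toward inhibition, starting fluorescence score within five deviations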;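 note: score derived from kinetic fluorescence span divided by baseline fluorescence per well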
CHT block = inhibitors of human choline transporter CHT. CHT-expressing cells, membrane potential dye, choline response; stronger effect = lower value. B-score at 10 µM. 0.86% of 310,000 active;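 active = B-score over 3 SD under the library average, and starting fluorescence ratio not unusually high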;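 note: choline stimulus applied at its EC90 after an EC20 pre-addition; B-score computed on integrated fluorescence ratio after choline addition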
Target sequence (Q9GZV3 whole entry, looked up): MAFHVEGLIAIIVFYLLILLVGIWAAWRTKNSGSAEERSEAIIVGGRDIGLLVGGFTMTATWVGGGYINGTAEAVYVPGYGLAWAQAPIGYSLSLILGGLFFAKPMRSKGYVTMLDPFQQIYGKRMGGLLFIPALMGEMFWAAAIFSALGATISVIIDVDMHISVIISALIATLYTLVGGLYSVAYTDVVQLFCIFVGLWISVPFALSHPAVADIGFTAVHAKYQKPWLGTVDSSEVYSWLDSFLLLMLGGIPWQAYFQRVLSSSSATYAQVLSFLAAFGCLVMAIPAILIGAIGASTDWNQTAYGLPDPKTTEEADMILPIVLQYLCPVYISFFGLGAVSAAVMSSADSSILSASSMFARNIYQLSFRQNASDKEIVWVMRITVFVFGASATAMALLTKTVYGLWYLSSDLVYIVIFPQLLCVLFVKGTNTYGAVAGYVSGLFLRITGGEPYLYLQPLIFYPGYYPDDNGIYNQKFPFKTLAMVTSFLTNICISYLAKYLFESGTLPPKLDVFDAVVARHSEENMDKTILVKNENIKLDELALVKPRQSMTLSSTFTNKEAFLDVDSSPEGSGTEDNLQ
TMEM16A act = TMEM16A chloride channel activators or potentiators, primary screen, cell-based, HTS | Anoctamin-1 (Mus musculus), Q8BHY3 | HEK293 TMEM16A/YFP-H148Q/I152L, iodide quench fluorescence; stronger effect = lower value | B-score at 10 µM | 0.3% of 340,000 active | AID 623877, 2012;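 active = fluorescence-ratio B-score plate-corrected deviation score at least 3 library SD below zero, with starting fluorescence score within 5 deviations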;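 note: channel opened by trigger with iodide after compound preincubation; score built on the fluorescence ratio of max minus min over baseline; more negative score means more quench and so TMEM16A activation or potentiation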
CHT PAM = CHT positive allosteric modulators, primary screen, cell-based, membrane potential dye, choline EC20 | High affinity choline transporter 1 (Homo sapiens), Q9GZV3 | CHT-expressing cells; stronger effect = higher value; LV-AA mutant CHT in HEK293 cells | B-score at 10 µM | 0.49% of 310,000 active;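 active = initial fluorescence not abnormally high and integrated response B-score, plate-corrected, over 3 SD above library mean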
Kir21 inh = inhibitors of mouse Kir2.1 inward-rectifier potassium channel; HEK293-Kir2.1, FluxOR thallium flux fluorescence; stronger effect = lower value; B-score at 10 µM; 0.85% of 310,000 active;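 active = fluorescence ratio B-score at or below minus 3 SD of library scores, with starting-brightness B-score within 2 SD, cut at about -4.2 in these data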;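 note: channel flux triggered by added potassium and thallium sulfate stimulus; B-score of peak minus minimum fluorescence over baseline after thallium stimulus; more negative B-score means stronger Kir2.1 block with less thallium influx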
GPR7 antagonist = GPR7 receptor antagonists, primary screen, cell-based, fluorescence, single concentration | inhibition, % at 4.4 µM | 1.1% of 290,000 active | GPR7-expressing cells, fluorescence antagonist assay | Neuropeptides B/W receptor type 1 (Homo sapiens), P48145; in the data active = inhibition above about 16%, passing the limit was not always enough;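 note: cells stimulated with the agonist NPW; 0% = agonist with vehicle and 100% = vehicle without agonist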
CHT activ conf = CHT activators, confirmation, cell-based, membrane potential dye, duplicate; activation, % at 10 µM; 91% of 2,500 active; AID 504833, 2011; CHT-expressing cells, membrane potential dye fluorescence (FDSS); % of choline EC20–EC90 response window; HEK293 expressing CHT LV-AA mutant; choline added at its EC20; shares compounds with CHT PAM;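 active = primary screen active, with duplicate mean activation above negative control mean plus 3 SD, cut at about 11% in these data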
HEK293 MP dye = membrane potential response in parental HEK293 cells, counter-screen for CHT activator project, cell-based, membrane potential dye; membrane potential dye fluorescence (FDSS); measured after EC20 choline addition; 62% of 2,500 active; shares compounds with CHT PAM; ratio readout change at 10 µM, hits read low; AID 623908, 2012;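 active = duplicate-averaged ratio beyond 3 SD from buffer wells, up or down, though filed actives are nearly all decreases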
The depositor's hits bear a star; i = inactive; · = no result given.

SMILES | TMEM16A inh | CHT block | TMEM16A act | CHT PAM | Kir21 inh | GPR7 antagonist | CHT activ conf | HEK293 MP dye
c1ccc(CN2CCN(c3nc(NCc4ccco4)c4ccccc4n3)CC2)cc1 | i | i | i | 6.4* | -3.5 | 3 | 26* | -53*
Cc1ccc(-c2c[n+](Cc3ccc(Cl)c(Cl)c3)c3n2CCC3)cc1 | i | i | i | 7* | -2.7 | 2 | 52* | -30*
O=[N+]([O-])c1ccc(C[n+]2cccc3ccccc32)cc1 | i | i | i | 8.1* | 0.68 | -11 | 47* | -46*
COc1ccc(CN(C)C(C)C(=O)Nc2cccc3ccccc23)cc1 (stereo unspecified) | i | i | i | i | -0.06 | -6 | 4 | i
COc1ccc(C(=O)C(C)[n+]2ccc(C)c3ccccc32)cc1[N+](=O)[O-] (stereo unspecified) | i | i | i | 6.5* | 1 | -8 | 43* | -40*
Cc1cc[n+](CC(=O)c2ccccc2)c2ccccc12 | i | i | i | 6.6* | 1.1 | -4 | 34* | -36*
O=C(c1ccc2c3n(nc2c1)-c1ccccc1CO3)N1CCOCC1 | i | i | i | i | -0.65 | · | · | ·
CN1CCN(c2ccccc2NC(=O)c2ccc(N3CCCC3)c([N+](=O)[O-])c2)CC1 | i | i | i | i | -0.26 | 2 | 18* | -44*
CCOC(=O)C1(Cc2ccccc2C(F)(F)F)CCN(Cc2ccon2)CC1 | i | i | i | 7* | -0.75 | 6 | 20* | i
CN(N=Nc1nc[nH]c1C(=O)NN)C1CCCCC1 | · | · | i | · | · | · | · | ·
COCCSc1nnc(NC(=O)Cc2ccc(OC)c(OC)c2)s1 | i | i | i | i | 3.5 | 2 | · | ·
O=C(NC1CCCC1)C(c1ccsc1)N(Cc1ccccc1)C(=O)Cc1cccs1 (stereo unspecified) | i | i | i | 6.9* | -0.03 | 26 | 43* | i
O=C(CC1(c2ccc(Cl)cc2)C2CC3CC(C2)CC1C3)NCCO (stereo unspecified) | i | i | i | i | 0.98 | 0 | · | ·
Cc1cc(C)c(C#N)c(SCSCc2ccccc2)n1 | i | i | i | i | -0.67 | 0 | · | ·
COc1cc(-c2nnc(SCC(=O)/C(C#N)=C(\C)N)o2)cc(OC)c1OC | i | i | i | i | 0.06 | -8 | 4 | -23*
COc1ccc(/[N+]([O-])=C/c2ccoc2)cc1 | · | · | i | · | · | · | · | ·
Cc1cccnc1CCNC(=O)c1ccc(OC2CCN(Cc3ccccn3)CC2)cc1 | i | i | i | i | -1.1 | -14 | · | ·
Cc1ccccc1/C=C/c1cccc[n+]1C | i | i | i | i | 0.23 | -5 | 45* | -55*
COc1ccc(C[C@H]2CN3C(=NC[C@H]3Cc3ccccc3)N2CCNC(=O)CCC2CCCCC2)cc1 | i | i | i | i | -6.1* | 7 | 32* | i
CCc1cccc(NC(=O)c2cccc(S(=O)(=O)N3CCN(C)CC3)c2)c1 | i | i | i | i | 0.04 | 4 | · | ·
O=C(N[C@@H]1CCC(=O)N(CC[C@H](Oc2ccccc2)c2ccccc2)CC1)OCc1ccccc1 | i | i | i | i | -0.16 | 18 | 25* | i
